# FUS yeast rescue: suppressors of FUS proteinopathy in yeast; S. cerevisiae FUS-expressing, growth rescue, OD600, 24 h; Potency, µM (series often up to 76.6 µM), usual class: activators; 390,000 compounds, 0.24% hits; AID 1347120;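 also: potency is read from the fitted curve at half-maximal effect; plate controls were DMSO vehicle for no effect and reference control for full effect; nearly all actives have a fitted effect of over 55% in size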
#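 Compound concentration series was pinned onto galactose-induced FUS-expressing yeast seeded at OD 0.005. Plates sat 24hr at 30C; absorbance at 600 nm gave growth. DMSO served as background control.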
# aSyn yeast inh: inhibitors of alpha-synuclein toxicity in yeast; AID 652106; 370,000 compounds, 0.14% hits; Potency, µM (doses to about 46.1 µM), for inactives: at the highest dose growth rescue (activation), most hits filed as activators; Yeast expressing alpha-synuclein, growth rescue, BacTiter-Glo, 24 h; also: potency is read from the fitted curve at half-maximal effect; % of control where 0% means no effect; nearly all actives have a fitted effect of over 65% in size
#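 Galactose-induced alpha-syn yeast (OD600=0.02, raffinose-pregrown) + pinned cpd, 24 hr, 30 deg C; growth by BacTiter-Glo luminescence. Growth restoration scores as activation.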
# Abeta yeast res: compounds reversing amyloid beta toxicity in yeast; yeast expressing A-beta42, growth rescue, OD600, 48 h; response scale: 0% DMSO, 100% iron-clioquinol control; Potency, µM (titrated, usually from 46.1 µM), actives largely listed as activators; 410,000 compounds, 0.063% hits; AID 1347071; also: potency is read from the fitted curve at half-maximal effect; nearly all actives have a fitted effect of over 55% in size
#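 Yeast growth medium received pinned compounds, then yeast cells expressing toxic A-beta were added; plates incubated at 30 C for 48 hr. Growth read as absorbance at 600 nm, normalized to DMSO and equimolar FeCl3 plus clioquinol controls.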
# MmCpn inh: M. maripaludis TRiC chaperonin inhibition; purified Mm-Cpn ATPase, ADP Transcreener TR-FRET; 330,000 compounds, 0.031% hits; Potency, µM (series often up to 76.9 µM), for inactives: at the highest dose activity, negative = inhibition, actives largely listed as inhibitors; also: potency is read from the fitted curve at half-maximal effect; % is scaled to controls: 0 for no effect and ±100 for the full control effect; nearly all actives have a fitted effect of over 80% in size
#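 Purified archaeal Mm-CPN (25nM final) preincubated 10 min at 37degC with compound, then 10uM ATP for 30 min at 37degC; ADP measured by HTRF Transcreener TR-FRET; buffer 30 mM TRIS pH 7.4, 100mM KCl, 5mM MgCl2, 1mM DTT.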
# CCT modulator: modulators of cytosolic chaperonin (CCT/TRiC) activity; purified chaperonin ATPase assay, HTRF ADP detection, 30 min; activity change, % (concentration not given with the values), hits read low; 360,000 compounds, 0.3% hits; in the data active = activity change below about -30%; also: % is scaled to controls: 0 for no effect and ±100 for the full control effect
#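 TRiC at 40 or 20 nM final (batch-dependent) in 30 mM Tris pH 7.4, 100 mM KCl, 5 mM MgCl2, 1 mM DTT, with compound at single 76 uM and 10 uM ATP, 30 min at 37 deg C. ADP detected by HTRF Transcreener, 665/615 ratio.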
# TDP-43 yeast inh: rescues yeast growth from TDP-43 toxicity. Potency, µM (titrated, usually from 46.1 µM), for the others: at the highest dose growth rescue (activation), usual class: activators. AID 652104. 410,000 compounds, 1.8% hits. TDP-43 expressing yeast growth rescue, BacTiter-Glo, 24 h; also: potency is read from the fitted curve at half-maximal effect; % of control where 0% means no effect; nearly all actives have a fitted effect of over 50% in size
#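 Galactose-induced TDP-43 yeast, OD600=0.02, compound pinned; 24 hr, 30 deg C; BacTiter-Glo luminescence for growth. Inhibitors of TDP-43 toxicity read as activators.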
# * hit, by the source's call; i = inactive; u = inconclusive; x = no result shown; [ ] = another dose, or the depositor's remark. Only some compounds are listed: those with a hit (about 2.3% of all), similar ones and a draw of the others. Unless noted, calls follow the shape of the dose curve; as a rule, active = well fitted curve in the direction sought with a large enough effect; inconclusive = small, poorly fitted or top-dose-only effect, or another doubt; inactive = no such curve, though single readings can be large; an effect the other way counts as inactive or inconclusive.
SMILES,FUS yeast rescue,aSyn yeast inh,Abeta yeast res,MmCpn inh,CCT modulator,TDP-43 yeast inh
CC1=CC2=NC(=O)/C(=C\c3cccn3CCOc3ccccc3C)C(=N)N2O1,u,12%,u,4%,1,20µM*
Cc1nc(-c2ccc(S(=O)(=O)Nc3cc(Cl)ccc3C)cc2)co1,i,u,i,x,x,22µM*
COc1ccc(OC)c(/C=C2\Cc3ccccc3C2=O)c1,x,3%,x,x,x,x
C[C@H]1CCC[C@H](O)CC(=O)c2c(O)cc(O)cc2CC(=O)O1,i,x,x,x,x,x
Cc1ccc2c(c1Br)C(O)(CC(=O)c1ccc(F)cc1)C(=O)N2 (configuration not stated),i,x,i,x,x,22%
C[C@@H]1[C@@H](O)C[C@]2(C[C@@H](O)c3ccccc3O2)O[C@H]1c1ccccc1,i,x,x,x,x,x
FC(F)(F)c1cc(-c2ccccc2)nc(NCC2CCCO2)n1 (configuration not stated),i,-16%,i,0%,0,13µM*
Cc1cc(=O)oc2c(C)c(OC(C)C(=O)NCC3CCC(C(=O)O)CC3)ccc12 (configuration not stated),i,-1%,i,1%,-1,9%
COc1ccc(OC)c(/C=C/C(=O)N2CCN(S(=O)(=O)c3cc(C)ccc3C)CC2)c1,32µM*,1%,i,-2%,3,8%
COCCCNc1nc2ccccc2nc1NS(=O)(=O)c1ccc(Cl)cc1,i,-22%,i,-5%,1,-10%
Cc1cc(C(=O)NCc2cccnc2)no1,i,-5%,i,0%,-31*,-25%
CCOC(=O)c1c(Nc2ccc(OC)cc2)nnc(-c2ccccc2)c1-c1ccccc1,u,-8%,i,x,x,29%
COC(=O)c1ccc2nc(-c3ccc(Cl)cc3)c(Cc3cccc(Cl)c3)n2c1,i,-1%,i,x,-1,20%
O=C1C=C(c2ccccc2)C[C@@H](c2ccc3c(c2)OCO3)C1,i,1%,i,-2%,-1,20µM*
Cc1ccnc(Nc2nc(-c3ccccc3)cs2)c1,i,-22%,i,0%,-2,u
O=[N+]([O-])c1cc(-c2ccc(/C=N/n3cnnc3)o2)ccc1Cl,i,6%,i,-2%,-1,u
COC(=O)Cc1ccc2sc(-c3ccccc3)nc2c1,x,0%,i,-1%,-2,16%
Cc1cc(C(=O)CSc2cccc[n+]2[O-])c(C)n1-c1ccccc1,i,u,i,-3%,-38*,u
CCN(CC)S(=O)(=O)c1ccc(N2CCOCC2)c(NC(=O)C23CC4CC(CC(Cl)(C4)C2)C3)c1,x,-3%,i,1%,-72*,-18%
N#CCSc1ncnc2ccccc12,i,-3%,i,1%,-1,9%
CCc1c(-c2n[nH]c(=S)n2Cc2ccccc2)csc1C,i,-4%,i,0%,-1,11µM*
COc1ccccc1C(=O)Nc1nc(-c2ccccc2)ns1,i,-23%,i,x,x,u
O=C(Cn1nnc(-c2ccncc2)n1)Nc1ccc(Oc2ccccc2)cc1,i,x,x,x,x,x
CC1(C(=O)NC2CCCC2)CCN1C(=O)Cc1ccc(-c2ccccc2)cc1 (configuration not stated),i,u,i,x,0,u
COC(=O)C[C@H]1CC[C@H]2[C@H](COc3ccc(NC(=O)c4ccccc4F)cc3C(=O)N2C)O1,i,x,x,x,x,x
SMILES,FUS yeast rescue,aSyn yeast inh,Abeta yeast res,MmCpn inh,CCT modulator,TDP-43 yeast inh
CCOC(=O)c1ccccc1NC(=O)Cn1c(=O)n(CCC(=O)N2CCc3ccccc3C2)c(=O)c2ccccc21,u,x,i,x,x,35µM*
O=C(NCc1ccccc1)C1Nc2ccc(OC(F)(F)F)cc2C2C=CCC12 (configuration not stated),i,1%,u,x,-2,22µM*
O=C1C=C(c2ccc(C(=O)O)c(Cl)c2)C[C@@H](c2ccc3c(c2)OCO3)C1,i,5%,i,-1%,0,4%
O=C(C1CCN(S(=O)(=O)c2ccc(Cl)s2)CC1)N1CCN(c2ccccc2)CC1,x,21%,i,x,0,14µM*
Cc1cccc(/C(N)=N/OC(=O)c2ccc(Br)o2)c1,x,-36%,i,-3%,-2,4.5µM*
COc1ccc(Nc2ncnc3c2nc2n3CCCC2)cc1Cl,i,x,i,x,x,13µM*
NC(=S)Cc1nc(-c2ccc(Cl)cc2)cs1,i,-27%,6.3µM*,-5%,-2,u
CCOC(=O)N1CCC(N2Cc3cccc(C(=O)Nc4ccc(F)cc4)c3C2=O)CC1,i,-10%,i,1%,-1,-10%
O=C(Nc1ccc(Br)cc1)c1ccc(F)c(S(=O)(=O)NCc2cccs2)c1,i,u,u,0%,0,20µM*
O=C(C[n+]1cccc(Br)c1)c1ccc(O)c(O)c1,x,1%,x,x,x,x
c1ccc(Cn2ccc3ccc(-c4ccc5ccn(Cc6cccc(-c7ccsc7)c6)c5c4)cc32)cc1,i,x,x,x,x,x
CC(=O)Nc1cccc(-c2nc3ccc(NC(C)=O)cc3s2)c1,i,-6%,i,-5%,-2,0%
CC(C)(C)OC(=O)N1CCC(c2c(C(=O)N3CCN(c4ccc(Cl)cc4)CC3)cnn2-c2ccc(F)cc2F)CC1,22µM*,x,i,x,x,u
COc1ccc(-c2nnc(SCC(=O)Nc3ccc(Cl)cc3)s2)cc1,i,x,i,x,x,3%
COc1ccc(-c2nc(C)c(CCNC(=O)c3cccs3)s2)cc1OC,i,-15%,i,x,x,22µM*
Fc1ccc(CNc2ncnc3onc(-c4ccc(F)cc4)c23)cc1,i,1%,i,x,x,13µM*
N#Cc1nc(N)nc(N2CCCCC2)n1,x,-9%,x,x,x,x
Fc1ccc(-c2nc(-c3c[nH]c4ccccc34)cs2)cc1,x,-24%,x,x,x,x
Clc1ccccc1N1CCN(Cc2c[nH]c3ccccc23)CC1,i,6%,u,x,-2,7%
O=S(=O)(NCC(c1ccco1)N1CCc2ccccc21)c1ccccc1 (configuration not stated),i,10%,i,1%,-1,22µM*
Cc1ccc(OCCn2c(C3CC(=O)N(Cc4ccc(F)cc4)C3)nc3ccccc32)c(C)c1 (configuration not stated),u,x,i,x,x,u
Cc1ccc(CNC(=O)CN2C(=O)CSc3ccc(S(=O)(=O)N4CCCC4)cc32)cc1,u,x,i,x,x,7%
c1ccc(CN(Cc2ccccc2)C(c2ccnc3ccccc23)c2nnnn2-c2ccc3c(c2)OCCO3)cc1 (configuration not stated),i,3%,i,x,0,21%
CCOC(=O)c1sc2cccc(F)c2c1S(=O)(=O)Nc1ccccc1F,i,x,i,x,x,18µM*
